TEAD-YAP block = TEAD-YAP interaction inhibition. HEK-TIYL cells, TEAD-Gal4/YAP UAS-luciferase luminescence. inhibition, % at 9.12 µM. 1.4% of 640,000 active; in the data active means inhibition above about 32%
GPR151 ag = activators of human GPR151 | PathHunter beta-arrestin GPR151 cells, luminescence | 1% of 650,000 active | AID 1508602 | Q8TDV0 | activation, % at 11.2 µM; in the data active means activation above about 4.9%
MITF inh = human MITF inhibition, primary screen. O75030. AlphaScreen MITF homodimerization, bead proximity signal. inhibition, % at 2.6 µM. 0.91% of 650,000 active. AID 1259374; in the data active means inhibition above about 50%
FBW7 activator = activators of human E3 ligase FBW7. Q969H0. AlphaScreen FBW7–phospho-cyclin E peptide binding, activator screen. normalized activity (activation), % at 26.1 µM. 0.13% of 650,000 active; in the data active means normalized activity above about 1.9%;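 further: purified mutant Fbw7 with reduced substrate affinity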
GPR151 conf act = confirmation of human GPR151 activators | AID 1508609 | activation, % at 11.2 µM | GPR151 PathHunter beta-arrestin cells, luminescence, 90 min; % of EA-reagent control over plate median | 6,700 tested, under 10 active | shares compounds with GPR151 ag;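 active means mean percent activation across replicates above the confirmation screen cutoff of 4.91%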
GPR119 counter = GPR119 activation, counter-screen for GPR151 activators. 0.3% of 6,700 active. shares compounds with GPR151 ag. activation, % at 11.2 µM. GPR119 PathHunter beta-arrestin cells, luminescence, 90 min; 0 = compound-well median, 100 = enzyme-acceptor control;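 active means mean percent activation in the counterscreen above 29.09%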;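 further: counterscreen on off-target GPR119 to flag nonselective hits from the GPR151 activator screen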
Target sequence (Q8TDV5 whole entry, looked up): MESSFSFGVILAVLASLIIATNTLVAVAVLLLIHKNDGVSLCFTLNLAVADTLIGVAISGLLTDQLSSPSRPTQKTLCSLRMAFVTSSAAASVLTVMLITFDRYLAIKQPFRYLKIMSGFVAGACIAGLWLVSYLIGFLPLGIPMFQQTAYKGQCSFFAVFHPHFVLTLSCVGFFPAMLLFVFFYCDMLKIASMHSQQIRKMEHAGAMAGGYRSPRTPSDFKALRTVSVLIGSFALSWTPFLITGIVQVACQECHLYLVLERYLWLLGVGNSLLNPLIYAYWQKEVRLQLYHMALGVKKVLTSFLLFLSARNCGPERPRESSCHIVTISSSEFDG
Large screens that a line does not name were inactive (follow-up assays come after a bar, where shown). Sampled rows, rich in hits. Any-hit rate of the full collection: about 3.5%.

CCOc1cc(/C=N/N=C2/NC(=O)CS2)cc(Cl)c1O	GPR151 ag 7.1 | GPR151 conf act inactive | GPR119 counter inactive
Cc1ccc(/C=N/n2c(C)n[nH]c2=S)o1	GPR151 ag 6.4 | GPR151 conf act inactive | GPR119 counter inactive
CCOC(=O)c1ccc2ncc(C(=O)OCC)c(Nc3ccc(F)cc3)c2c1	none
Cc1cc2nc(-c3cccc(NC(=O)C(C)C)c3C)oc2cc1C	none
CN1CCN(c2cc(-c3ccc(F)cc3)nc(-c3ccncc3)n2)CC1	none
Cc1c(C(=O)c2ccc(Br)cc2)c(=O)n(C)c(=O)n1C	GPR151 ag 5.8 | GPR151 conf act inactive | GPR119 counter inactive
COc1ccccc1CNC(=O)COc1ccc(Br)cc1Cl	GPR151 ag 12 | GPR151 conf act inactive | GPR119 counter inactive
CCOC(=O)c1ccc(NC(=O)C(=O)Nc2ccc3nc4n(c(=O)c3c2)CCCCC4)cc1	none
COc1cc(OC)cc(C(=O)N2CCc3ccccc3C2CNC(=O)Nc2ccc(Cl)c(Cl)c2)c1 (centres undefined)	GPR151 ag 5.3 | GPR151 conf act inactive | GPR119 counter inactive
COc1ccc(NC(=O)N2CCCCCC2)cc1OC	GPR151 ag 5.5 | GPR151 conf act inactive | GPR119 counter inactive
CC(=O)c1cccc(OCC(=O)N2CCOCC2)c1	none
O=C(Nc1ccc(F)cc1)c1cnc(N2CCN(c3ccccn3)CC2)c2ccccc12	none
COc1ccc(CCNS(=O)(=O)c2ccc3c(c2)OCCN3C)cc1OC	GPR151 ag 5.2 | GPR151 conf act inactive | GPR119 counter inactive
Cn1c(Nc2nc3ncnc(NCCOc4ccccc4)c3[nH]2)nc2ccccc21	GPR151 ag 4.9 | GPR151 conf act inactive | GPR119 counter inactive
Cc1ccc(SCC(=O)O/N=C(\N)c2cccc([N+](=O)[O-])c2)cc1	GPR151 ag 5.2 | GPR151 conf act inactive | GPR119 counter inactive
COc1ccc(C)cc1S(=O)(=O)N1CCC(C(=O)Nc2cccc(C(C)=O)c2)CC1	GPR151 ag 6.1 | GPR151 conf act inactive | GPR119 counter inactive
O=[N+]([O-])c1cccc(CN2CCC(N3CCCC3)CC2)c1	none
Cc1c(C(=O)N(C)C)sc2c1c(=O)n(-c1ccc(Cl)cc1)c(=O)n2CC1OCCO1	GPR151 ag 6.0 | GPR151 conf act inactive | GPR119 counter inactive
CCCCOc1ccc(C(=O)Nn2cnc3ccccc3c2=O)cc1	none
c1cncc(CNc2nc(Nc3ccc(N4CCOCC4)cc3)c3ncn(-c4ccsc4)c3n2)c1	none
O=C1C(Cl)=C(Cl)C(=O)N1c1ccc(I)cc1	none
O=C(Nc1ncc(Cc2cccc(C(F)(F)F)c2)s1)c1cccc([N+](=O)[O-])c1	GPR151 ag 5.1 | GPR151 conf act inactive | GPR119 counter inactive
c1csc(CNc2ccc3ncc(-c4ccc5c(c4)OCO5)n3n2)c1	none
O=C(NC1(C(=O)Nc2ccc(Br)cc2)CCCCC1)c1cccc(O)c1	GPR151 ag 5.5 | GPR151 conf act inactive | GPR119 counter inactive
COc1ccc(/C=C2\SC(=O)N(CC(=O)Nc3ccc(F)cc3)C2=O)cc1O	GPR151 ag 6.2 | GPR151 conf act inactive | GPR119 counter inactive
CCOC(=O)c1[nH]c(C)c(C(=O)Nc2c(C)n(C)n(-c3ccccc3)c2=O)c1C	GPR151 ag 6.5 | GPR151 conf act inactive | GPR119 counter inactive
Cc1ccc(NC(=O)c2cnc(N3CCN(c4ccccn4)CC3)c3ccccc23)cc1F	GPR151 ag 10 | GPR151 conf act inactive | GPR119 counter inactive
CN1CCN(c2ccc(-c3nc(NCCCN4CCCC4=O)c4ncn(C5CCCCC5)c4n3)cc2)CC1	none
O=C(C1Cc2ccccc2O1)N1CCC(n2c(C3CCC3)nc3cccnc32)CC1 (centres undefined)	none
Cc1cccc(OCC(O)CN2CCCCCC2)c1C (centres undefined)	GPR151 ag 9.8 | GPR151 conf act inactive | GPR119 counter inactive
O=C(Nc1nc(SCc2ccc(F)cc2)ns1)c1cc(F)c(F)cc1Cl	GPR151 ag 8.4 | GPR151 conf act inactive | GPR119 counter inactive
CCOC(=O)c1ccc(NC(=S)NNC(=O)Cc2cccn2C)cc1	GPR151 ag 10 | GPR151 conf act inactive | GPR119 counter inactive
CCN1/C(=C/c2ccc3cc(OC)ccc3[n+]2CC)Sc2cc(C)c(C)cc21	TEAD-YAP block 67, GPR151 ag 11 | GPR151 conf act inactive | GPR119 counter inactive
O=C(O)c1ccc(NC(=O)C2C(=O)CN(c3ccccc3)C2=O)cc1 (centres undefined)	none
O=C(Nc1cc(Cl)ccc1Oc1ccc2ccccc2c1Br)c1cc(Cl)cc(Cl)c1O	none
CCCCC[C@@H](O)/C=C/[C@H]1[C@H](O)CC(=O)[C@@H]1CCCCCCC(=O)O	GPR151 ag 7.2 (no result: TEAD-YAP block, FBW7 activator) | GPR151 conf act inactive | GPR119 counter inactive
CC1CCCC(NCc2c(C(=O)O)n(Cc3ccccc3F)c3ccccc23)C1C (centres undefined)	GPR151 ag 13 | GPR151 conf act inactive | GPR119 counter inactive
O=C(NCc1ccccc1Cl)c1ccc(N2CCC(Cc3ccccc3)CC2)c([N+](=O)[O-])c1	none
COc1ccc(-c2cc(C(F)(F)F)n3nc(C(=O)N4CCN(c5cccc(Cl)c5)CC4)cc3n2)cc1	none
CCOc1ccc(-n2cc(-c3ccccc3)c3c(NCc4ccc5c(c4)OCO5)ncnc32)cc1	none
CCN1C(=O)S/C(=C\c2ccc(Cl)cc2)C1=O	none
Cc1ccc(NC(=O)c2ccc(Nc3nc(-c4ccccc4)c4cc(Cl)ccc4n3)cc2)c(C(=O)c2ccccc2)c1	none
CCOc1cc(/C=C(\C#N)C(=O)c2ccccc2)ccc1OCCn1c([N+](=O)[O-])cnc1C	GPR151 ag 8.9 | GPR151 conf act inactive | GPR119 counter inactive
CC1CN2C(=O)Cc3c(S(=O)(=O)NCc4cccs4)ccc(c32)S1 (centres undefined)	none
COC(=O)C(C)Oc1ccc(/C=C2\Oc3cc(OC)ccc3C2=O)cc1OC (centres undefined)	GPR151 ag 8.8 | GPR151 conf act inactive | GPR119 counter inactive
COc1ccccc1-c1ccc(/C=C/C(=O)c2ccco2)o1	none
CCCN1C(=O)/C(=C/c2ccc(O)c(OC)c2)SC1=S	GPR151 ag 5.1 | GPR151 conf act inactive | GPR119 counter inactive
Cc1ccccc1-c1cnnc(NCC2COCCO2)n1 (centres undefined)	GPR151 ag 7.4 | GPR151 conf act inactive | GPR119 counter inactive
CN(CCc1ccccc1)C1CCCN(Cc2ccccn2)C1 (centres undefined)	none
COC(=O)c1ccc(OCc2cccc(F)c2)c(OC)c1	GPR151 ag 5.9 | GPR151 conf act inactive | GPR119 counter inactive
CC(=O)c1ccc(-n2nnnc2SCC(=O)NCc2ccco2)cc1	none
Cc1nc2ccccn2c1-c1csc(Nc2ccc(O)cc2)n1	none

Screening data deposited in PubChem by The Scripps Research Institute Molecular Screening Center.
